Laboratory results taken from PubChem BioAssay (NCI).
This is part of a sample that, as a whole, favours compounds with a hit. Of some 79,000 tested, about 15% had one in any assay. Activity calls are given as the source filed them. Cut-off read from the data, not from the text of the source: active = growth inhibition above about 70%; inactive = the rest.

Legend:
[1] = NCI Yeast Anticancer Drug Screen. Data for the rad52 strain (AID 147);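 note: 0% = growth of vehicle-treated control cultures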; details: S. cerevisiae rad52 mutant growth inhibition, hits give high values
Method in brief: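 Growth of repair-deficient yeast cells was compared between compound-treated and vehicle-treated cultures to give percent inhibition.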

[2] = NCI Yeast Anticancer Drug Screen. Data for the wt1 strain (AID 149);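 note: 0% = growth of vehicle-treated wt1 cultures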; details: S. cerevisiae wt1 strain (SPY 50644) growth inhibition, hits give high values
Method in brief: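 The wt1 strain was treated with compounds, and growth was compared with vehicle-treated cultures to give inhibition.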

[3] = NCI Yeast Anticancer Drug Screen. Data for the rad50EPP+ strain (AID 151);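 note: 0% = growth of vehicle-treated control cultures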; details: S. cerevisiae rad50 mutant strain, hits give high values
Method in brief: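 Measured: growth inhibition of rad50EPP+ yeast. Reference: vehicle-treated controls. Screen uses strains with defined genetic alterations in DNA damage repair or cell cycle control.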

[4] = NCI Yeast Anticancer Drug Screen. Data for the mgt1 strain (AID 153); details: S. cerevisiae mgt1 mutant growth inhibition, hits give high values
Method in brief: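 Compounds were applied to mgt1 mutant yeast, and growth was then compared against vehicle-treated control cultures to give percent inhibition.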

[5] = NCI Yeast Anticancer Drug Screen. Data for the rad50 strain (AID 155);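 note: 0% = growth of vehicle-only cultures of the same strain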; details: S. cerevisiae rad50 strain growth inhibition, hits give high values
Method in brief: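 Cells are treated with compound, grown, and their growth is then scored against vehicle-only cultures of the same repair-deficient yeast strain.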

[6] = NCI Yeast Anticancer Drug Screen. Data for the mec2-1 strain (AID 157); details: S. cerevisiae mec2-1 strain, hits give high values
Method in brief: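 Compounds were applied to mec2-1 yeast cells. Their growth was then compared with that of vehicle-treated cultures to give growth inhibition.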

[7] = NCI Yeast Anticancer Drug Screen. Data for the rad14 strain (AID 159);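 note: 0% = growth of vehicle-treated control cultures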; details: S. cerevisiae rad14 strain growth inhibition, hits give high values
Method in brief: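 Readout: yeast growth inhibition, referenced to vehicle-only cultures. Strain bears a defined alteration in DNA damage repair.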

[8] = NCI Yeast Anticancer Drug Screen. Data for the sgs1 mgt1 strain (AID 161);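 note: 0% = growth of cultures given vehicle only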; details: S. cerevisiae sgs1 mgt1 strain, hits give high values
Method in brief: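 Yeast cells carrying a defined DNA-repair defect were exposed to test compounds. Growth inhibition was measured relative to vehicle-treated controls.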

[9] = NCI Yeast Anticancer Drug Screen. Data for the CLN2oe strain (AID 163);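 note: 0% = growth of vehicle-only control cultures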; details: S. cerevisiae CLN2oe strain, hits give high values
Method in brief: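 Cells of an engineered yeast line with disturbed cell-cycle regulation are treated with compound. Inhibition of growth is then calculated relative to the vehicle-treated reference.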

[10] = NCI Yeast Anticancer Drug Screen. Data for the cln2 rad14 strain (AID 165);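 note: 0% = growth equal to vehicle treated cultures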; details: S. cerevisiae cln2 rad14 strain, hits give high values
Method in brief: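 Strain: cln2 rad14 yeast, altered in cell cycle control and DNA damage repair. Read-out: growth inhibition vs vehicle.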

[11] = NCI Yeast Anticancer Drug Screen. Data for the bub3 strain (AID 167); details: S. cerevisiae bub3 mutant strain, hits give high values
Method in brief: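 Part of a panel of yeast mutants defective in DNA damage repair or cell cycle regulation. Each strain is grown with compound, and inhibition is calculated relative to solvent-treated cultures.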

[12] = NCI Yeast Anticancer Drug Screen. Data for the wt2 strain (AID 169);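 note: 0% = growth of vehicle-treated yeast cultures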; details: S. cerevisiae wt2 strain growth inhibition, hits give high values
Method in brief: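 Growth of compound-treated yeast is measured and expressed as inhibition relative to vehicle-only controls.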

[13] = NCI Yeast Anticancer Drug Screen. Data for the mlh1 strain (AID 171);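 note: 0% = growth of vehicle-treated control cultures of the same strain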; details: S. cerevisiae mlh1 strain growth inhibition, hits give high values
Method in brief: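 Test agents were incubated with yeast bearing a defined DNA damage repair or cell cycle control alteration; values are growth inhibition normalised to vehicle-treated cultures.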

[14] = NCI Yeast Anticancer Drug Screen. Data for the sgs1 strain (AID 173);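 note: 0% = growth of vehicle-only control cultures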; details: S. cerevisiae sgs1 mutant, hits give high values
Method in brief: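 Strain with an altered DNA repair or cell cycle pathway exposed to compound. Growth then measured. Value = inhibition versus vehicle control.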

[15] = NCI Yeast Anticancer Drug Screen. Data for the mlh1 rad18 strain (AID 175); details: S. cerevisiae mlh1 rad18 strain growth inhibition; at 50.0 µM; hits give high values
Method in brief: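 A repair-deficient yeast strain is exposed to test compound, and growth is scored relative to vehicle-treated controls.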

[16] = NCI Yeast Anticancer Drug Screen. Data for the rad18 strain (AID 177); details: S. cerevisiae rad18 mutant growth inhibition, hits give high values
Method in brief: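 DNA-repair-defective yeast; compound treatment; growth inhibition scored against vehicle.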

[17] = at 5.0 µM (retest, dose inferred, filed as 0.5)
[18] = at 50.0 µM (retest, dose inferred, filed as 5.0)

Measured: growth inhibition

CC(=O)O[C@H]1C(=O)[C@@]2(C)[C@H]([C@H](OC(=O)c3ccccc3)[C@]3(O)C[C@H](OC(=O)[C@H](O)[C@@H](NC(=O)c4ccccc4)c4ccccc4)C(C)=C1C3(C)C)[C@]1(OC(C)=O)CO[C@@H]1C[C@@H]2O
inactive: [1]; at 1.2 µM 0% | [1]; at 3.7 µM 0% | [1]; at 11.0 µM 1% | [1]; at 33.0 µM 1% | [1]; at 100.0 µM 0% | [2]; at 1.2 µM -1% | [2]; at 3.7 µM -2% | [2]; at 11.0 µM -2% | [2]; at 33.0 µM -3% | [2]; at 100.0 µM -18% | [3]; at 1.2 µM -4% | [3]; at 3.7 µM -2% | [3]; at 11.0 µM -2% | [3]; at 33.0 µM 3% | [3]; at 100.0 µM 0% | [4]; at 1.2 µM -2% | [4]; at 3.7 µM -2% | [4]; at 11.0 µM -3% | [4]; at 33.0 µM -3% | [4]; at 100.0 µM -7% | [5]; at 1.2 µM -1% | [5]; at 3.7 µM -2% | [5]; at 11.0 µM 0% | [5]; at 33.0 µM -1% | [5]; at 50.0 µM 23.4% | [5]; at 100.0 µM -6% | [6]; at 1.2 µM -5% | [6]; at 3.7 µM -2% | [6]; at 11.0 µM 2% | [6]; at 33.0 µM -4% | [6]; at 50.0 µM 18.3% | [6]; at 100.0 µM -10% | [7]; at 1.2 µM -1% | [7]; at 3.7 µM -2% | [7]; at 11.0 µM 1% | [7]; at 33.0 µM -2% | [7]; at 100.0 µM -5% | [8]; at 50.0 µM -9% | [9]; at 1.2 µM -4% | [9]; at 3.7 µM -4% | [9]; at 11.0 µM -5% | [9]; at 33.0 µM -7% | [9]; at 100.0 µM -13% | [10]; at 50.0 µM 24.1% | [11]; at 1.2 µM -5% | [11]; at 3.7 µM -5% | [11]; at 11.0 µM 2% | [11]; at 33.0 µM -13% | [11]; at 50.0 µM -4.15% | [11]; at 100.0 µM -3% | [12]; at 1.2 µM -2% | [12]; at 3.7 µM -2% | [12]; at 11.0 µM -4% | [12]; at 33.0 µM -4% | [12]; at 100.0 µM -5% | [13]; at 1.2 µM -1% | [13]; at 3.7 µM -4% | [13]; at 11.0 µM -3% | [13]; at 33.0 µM -4% | [13]; at 100.0 µM -6% | [14]; at 1.2 µM -3% | [14]; at 3.7 µM -3% | [14]; at 11.0 µM -1% | [14]; at 33.0 µM -3% | [14]; at 100.0 µM -4% | [15] 15.8% | [16]; at 1.2 µM -5% | [16]; at 3.7 µM -1% | [16]; at 11.0 µM 1% | [16]; at 33.0 µM 2% | [16]; at 100.0 µM 0%

CNc1ccc(Cc2c[nH]c3ccccc23)cc1
inactive: [1]; at 1.2 µM -20% | [1]; at 3.7 µM -35% | [1]; at 11.0 µM -27% | [1]; at 33.0 µM 4% | [1]; at 100.0 µM 22% | [2]; at 1.2 µM -11% | [2]; at 3.7 µM -11% | [2]; at 11.0 µM -17% | [2]; at 33.0 µM -17% | [2]; at 100.0 µM -1% | [3]; at 1.2 µM -36% | [3]; at 3.7 µM -48% | [3]; at 11.0 µM -23% | [3]; at 33.0 µM 26% | [3]; at 100.0 µM 39% | [4]; at 1.2 µM -32% | [4]; at 3.7 µM -28% | [4]; at 11.0 µM -32% | [4]; at 33.0 µM 1% | [4]; at 100.0 µM 25% | [5]; at 1.2 µM -40% | [5]; at 3.7 µM -48% | [5]; [17] 42% | [5]; at 11.0 µM -41% | [5]; at 33.0 µM 14% | [5]; at 100.0 µM 26% | [6]; at 1.2 µM -28% | [6]; at 3.7 µM -15% | [6]; [17] 56% | [6]; at 11.0 µM -23% | [6]; at 33.0 µM -5% | [6]; at 50.0 µM 67.9% | [6]; at 100.0 µM 8% | [7]; at 1.2 µM -21% | [7]; at 3.7 µM -19% | [7]; at 11.0 µM -18% | [7]; at 33.0 µM -5% | [7]; at 100.0 µM -3% | [8]; [17] -13% | [8]; [18] 64% | [9]; at 1.2 µM -8% | [9]; at 3.7 µM -30% | [9]; at 11.0 µM -35% | [9]; at 33.0 µM -19% | [9]; at 100.0 µM -5% | [10]; [17] 27% | [11]; at 1.2 µM -8% | [11]; at 3.7 µM -1% | [11]; [17] 15% | [11]; at 11.0 µM 10% | [11]; at 33.0 µM 7% | [11]; at 100.0 µM 30% | [12]; at 1.2 µM -17% | [12]; at 3.7 µM -24% | [12]; at 11.0 µM -29%
active: [5]; [18] 76% | [5]; at 50.0 µM 89% | [6]; [18] 86% | [10]; [18] 70% | [11]; [18] 89%
